Laboratory results taken from the supplement of paper PMC10670038.
Structures can show the parent of a compound that is named as a salt. ± gives the standard deviation of the averaged measurements. The full ranking holds about 2,000 compounds; the median of “relative cell viability vs DMSO, compound + 0.2 uM CuET” is about 1, and the lowest 2% start at about 0.25. Many of the other results were omitted from the sample, so the lowest values are more common in it than they were.

The compounds below were run on TE10 (assay: relative cell viability vs DMSO, compound + 0.2 uM CuET (fraction); TE10 is an esophageal squamous carcinoma line; higher = less cytotoxic). Details: 2 µM; co-treatment: CuET (bis(diethyldithiocarbamate)copper) 0.2 uM; 48 h.
Experimental: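 TE10 ESCC cells (1,000/well, 384-well plates) were treated with Selleck bioactive library compounds at 2 uM combined with 0.2 uM CuET (copper diethyldithiocarbamate) for 48 h. Viability was read by CellTiter-Glo and expressed relative to DMSO wells. Two technical replicates (A, B).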

Row | SMILES | relative cell viability
1 | Cc1[nH]c2ccccc2c1CCNC(=O)c1cccs1 | 1.01 ± 0.15
2 | Cc1[nH]c2ccccc2c1C1=C(NCCc2ccc(F)cc2)C(=O)N(C)C1=O | 1.17 ± 0.023
3 | Cc1[nH]c2ccccc2c1CCNCc1ccc(/C=C/C(=O)NO)cc1 [Panobinostat (LBH589)] | 0.151 ± 0.0045
4 | COc1c(O)cc2c(c1O)[C@@H]1O[C@H](CO)[C@@H](O)[C@H](O)[C@H]1OC2=O [Bergenin] | 1.18 ± 0.021
5 | CN1CCC(NC(=O)c2cc(-c3c(O)cc(O)cc3Oc3ccc([N+](=O)[O-])cc3)on2)CC1 | 0.6427 ± 0.0019
6 | NC1CC1c1ccc(-c2cccc(O)c2)cc1 (configuration not stated) | 1.13 ± 0.036
7 | O=C(/C=C/c1cccc(S(=O)(=O)Nc2ccccc2)c1)NO [Belinostat (PXD101)] | 0.195 ± 0.017
8 | O=C(C=Cc1ccccc1)NC(NC(=S)Nc1ccc(Cl)cc1)C(Cl)(Cl)Cl (configuration not stated) | 0.908 ± 0.014
9 | Cn1cc(/C=C/C(=O)c2cccc(F)c2)cc1/C=C/C(=O)NO | 0.872 ± 0.12
10 | COC1C(O)CC(=O)OC(C)CC=CC=CC(OC2CCC(N(C)C)C(C)O2)C(C)CC(CC=O)C1OC1OC(C)C(OC2CC(C)(O)C(O)C(C)O2)C(N(C)C)C1O (configuration not stated) [Spiramycin] | 1.11 ± 0.0071
11 | COC(=O)CC(NC(=O)C(C)NC(=O)C(NC(=O)OCc1ccccc1)C(C)C)C(=O)CF (configuration not stated) | 1.3 ± 0.057
12 | CCCCc1nc2cc(/C=C/C(=O)NO)ccc2n1CCN(CC)CC [Pracinostat (SB939)] | 0.2435 ± 0.00015
13 | CN(C)Cc1ccc(S(=O)(=O)n2ccc(/C=C/C(=O)NO)c2)cc1 [Resminostat] | 0.848 ± 0.19
14 | COc1cc2c(cc1NS(=O)(=O)c1ccc(Br)cc1C)n(C)c(=O)n2C | 1.17 ± 0.15
15 | CCCC(=O)Nc1cccc(NC(=O)c2ccccc2Br)c1 | 1.01 ± 0.16
16 | O=C(O)CCNc1cc(N2CCc3ccccc3CC2)nc(-c2ccccn2)n1 | 0.765 ± 0.0059
17 | CNc1nc(Nc2cnn(C3CCN(C4COC4)CC3F)c2Cl)ncc1C(F)(F)F (configuration not stated) | 1.195 ± 0.0015
18 | Nc1cccc(-c2cc3c(Oc4cccc(O)c4)ncnc3[nH]2)c1 | 0.976 ± 0.062
19 | COc1ccc(-c2cnc3c(-c4cccc5ncccc45)cnn3c2)cc1 | 1.17 ± 0.13
20 | CC(C)Oc1ccc(-c2cnc3c(-c4ccnc5ccccc45)cnn3c2)cc1 | 1.15 ± 0.088
21 | c1cc(-c2cnn3cc(-c4ccc(N5CCNCC5)cc4)cnc23)c2cccnc2c1 | 0.182 ± 0.0055

Row | SMILES | relative cell viability
22 | Cc1c(C(=O)Nc2ccc(N3C[C@@H](C)O[C@@H](C)C3)nc2)cccc1-c1ccc(OC(F)(F)F)cc1 [LDE225 (NVP-LDE225,Erismodegib)] | 0.714 ± 0.081
23 | CNc1ncnc2c1ncn2[C@@H]1O[C@H](CO)[C@@H](O)[C@H]1O [N6-methyladenosine (m6A)] | 1.06 ± 0.23
24 | COc1ccc(C[C@H](N)C(=O)N[C@H]2[C@@H](O)[C@H](n3cnc4c(N(C)C)ncnc43)O[C@@H]2CO)cc1 [Puromycin 2HCl] | 0.249 ± 0.0061
25 | COc1nc(N)nc2c1ncn2[C@@H]1O[C@H](CO)[C@@H](O)[C@@H]1O [Nelarabine] | 1.21 ± 0.043
26 | Nc1nonc1C(=Nc1ccc(F)c(Cl)c1)NO | 1.15 ± 0.14
27 | O=C(Nc1cc2cc[nH]c2cn1)c1ccccc1 | 0.3986 ± 0.0004
28 | Cc1c(CN2CCN(C(=O)[C@H](C)O)CC2)sc2c(N3CCOCC3)nc(-c3cnc(N)nc3)nc12 | 0.495 ± 0.091
29 | CS(=O)(=O)N1CCN(Cc2cc3nc(-c4cccc5[nH]ncc45)nc(N4CCOCC4)c3s2)CC1 | 0.68 ± 0.0074
30 | COc1ccc(-c2nc(N3CCOCC3)c3sc(CN(C)c4ncc(C(=O)NO)cn4)cc3n2)cn1 | 0.1569 ± 0.00068
31 | NCCCC[C@@H]1NC(=O)[C@@H](Cc2ccc(O)cc2)NC(=O)[C@H](CC(=O)O)NC(=O)CNC(=O)[C@H](CCCN=C(N)N)NC1=O [Cyclo(RGDyK)] | 1.19 ± 0.27
32 | O=C(O)c1ccc(N2C(=O)C(=Cc3ccc(-c4ccc([N+](=O)[O-])cc4)o3)C=C2c2ccccc2)cc1 | 1.1 ± 0.22
33 | Cc1cc(C)cc(C(=O)NOCCCCCC(=O)NO)c1 | 0.23 ± 0.02
34 | O=C(CCCCCCC(=O)Nc1ccccc1)NO [Vorinostat (SAHA, MK0683)] | 0.473 ± 0.055
35 | Cc1cc(Cl)ccc1OCCCC(=O)NO [Droxinostat] | 0.997 ± 0.063
36 | C[C@H](O)[C@H](O)[C@@H](O)[C@@H](O)C=O [L-(+)-Rhamnose Monohydrate] | 1.15 ± 0.046
37 | CC(NC(=O)Cc1cc(F)cc(F)c1)C(=O)NC(C(=O)OC(C)(C)C)c1ccccc1 (configuration not stated) | 1.23 ± 0.04
38 | CN(CCOc1ccc(CC2SC(=O)NC2=O)cc1)c1ccccn1 (configuration not stated) [Rosiglitazone HCl] | 1.06 ± 0.062
39 | CN(CCOc1ccc(CC2SC(=O)NC2=O)cc1)c1ccccn1 (configuration not stated) [Rosiglitazone] | 1.04 ± 0.052
40 | CN(CCOc1ccc(CC2SC(=O)NC2=O)cc1)c1ccccn1 (configuration not stated) [Rosiglitazone maleate] | 1.12 ± 0.081
41 | COC(=O)C1=C(C#N)NC(C)=C(C(=O)OC(C)C)C1c1cccc([N+](=O)[O-])c1 (configuration not stated) [Nilvadipine] | 1.11 ± 0.1
42 | O=C(Nc1cccc2cccnc12)c1ccc(N2C(=O)C3C4C=CC(C4)C3C2=O)cc1 (stereo not drawn) [IWR-1-endo] | 0.994 ± 0.1
